Experiment [1] in a line: stimulators of nuclear beta-catenin in C2C12, primary screen, imaging, WNT3A-conditioned medium, mouse C2C12, NPC library (AID 1117326; in the data active means nuclear beta-catenin stimulation mostly above about 4.2%, no sharp cut-off; inactive means mostly below about 10%; further: reference of the scale not given here). As to conditions: stronger effect = higher value.
Experiment [2] can be described thus: stimulators of insulin release from INS-1E, primary screen, cell-based, 5 mM glucose, NPC library (AID 1117329;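 active means compound raises insulin release from rat beta cells at 5 mM glucose, no numeric limit stated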; further: reference of the scale not given here). The settings on record: rat INS-1E insulin secretion, at 10 µM, stronger effect = higher value.
Experiment [3] in a line: growth inhibition of GSK3B-pretreated HCT116 cells – cell-based, CellTiter-Glo, 0.2 to 20 µM (AID 1117336;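 active means compounds lowering colon cancer cell viability after pretreatment blocking the GSK3B kinase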). The settings on record: HCT116 viability after GSK3B inhibitor, at 20 µM, stronger effect = higher value. A general note: In ATP-based viability assays light output follows the ATP content of the culture.
Experiment [4] in a line: inhibition of endothelial tube formation, primary screen, imaging, VEGF stimulated, CD31 staining, tube area, NPC library (AID 1117340;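 active means compound that reduces growth-factor-driven endothelial tube area in a mixed cell culture, no cutoff stated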). The settings on record: VEGF-stimulated ADSC/ECFC co-culture, at 10 µM, stronger effect = higher value.
The nature of experiment [5]: glucagon-like peptide 1 release enhancers, primary assay, NCI-H716 cell line, NPC library (AID 1117341). Further: reference of the scale not given here. As to conditions: NCI-H716 cells, at 10 µM, stronger effect = higher value.
The nature of experiment [6]: HCT116 colon cancer cell growth inhibition, primary screen, CellTiter-Glo luminescence, NPC library (AID 1117342;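 active means compounds that lower survival of HCT116 colon cancer cells in the luminescence readout, no numeric limit stated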). As to conditions: at 20 µM (top of the series).
Experiment [7] in a line: CellTiter-Glo luminescent readout of SW480 viability loss, NPC library primary (AID 1117343;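 active means compounds that lower viability of the colon cancer cells in the luminescence readout, with no numeric limit stated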). The settings on record: CellTiter-Glo luminescence; at 20 µM (top of the series).
Experiment [8] is described as follows: decreased DLD-1 cellular survival, CellTiter-Glo luminescent readout, NPC compound collection, primary HTS (AID 1117346;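 active means compounds that lower survival of DLD-1 colon cancer cells in the luminescence readout, no cutoff given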). As to conditions: DLD-1 viability, CellTiter-Glo luminescence; at 20 µM (top of the series).

Calls of active or inactive are those of the source.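 How the source made its calls, unless noted: active means compound raises GLP1 secretion from the human gut endocrine cells, with no numeric limit stated; inactive means the rest.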

`CCCOC(=O)Cc1ccc(OCC(=O)N(CC)CC)c(OC)c1`: the nuclear beta-catenin stimulation in experiment [1] (at 10 µM) is 0.4% (inactive); in experiment [1] (stimulation, at 2 µM), 1.3%. Also, the insulin secretion stimulation in experiment [2] is -1.7% (inactive). Moreover, the viability decrease in experiment [3] is 0.2% (inactive). Also, the tube area decrease in experiment [4] is -2.3% (inactive). For the same compound, the GLP1 secretion stimulation in experiment [5] was -1.8% (inactive). Moreover, in experiment [6], the inhibition of viability was 9.6% (inactive). In addition, the viability decrease (inhibition) in experiment [7] was 8.2% (inactive); in experiment [8], -4.8% (inactive).
In the case of `CCC(C)(C)c1ccc(O)cc1`, the nuclear beta-catenin stimulation is 0.6% (inactive) in experiment [1] (at 10 µM) and -0.2% in experiment [1] (stimulation, at 2 µM). Besides, in experiment [2], the insulin secretion stimulation is -1% (inactive). Besides, the viability decrease in experiment [3] was -20.2% (inactive). The tube area decrease in experiment [4] was 9.4% (inactive). Also, in experiment [5], the GLP1 secretion stimulation was 6.1% (inactive). Also, in experiment [6], the inhibition of viability is 0.6% (inactive). In addition, the figures for the viability decrease (inhibition) in experiment [7] and in experiment [8] were -13% (inactive) and -2.4% (inactive), respectively.
Take `CCCCCCCCCCCCNCCNCCNCC(=O)O`: the nuclear beta-catenin stimulation in experiment [1] (at 10 µM) is 92.8% (active); in experiment [1] (stimulation, at 2 µM), 1.1%. In experiment [2], the insulin secretion stimulation was -0.3% (inactive). Also, the viability decrease in experiment [3] is 98.8% (active). For the same compound, the tube area decrease in experiment [4] is 74.7% (active). The GLP1 secretion stimulation in experiment [5] was 2.6% (inactive). In addition, the inhibition of viability in experiment [6] was 99.3% (active). The viability decrease (inhibition) in experiment [7] is 100% (active); in experiment [8], 101% (active).
Take `CC1=C(C(=O)O)N2C(=O)[C@@H](N)[C@H]2SC1`: the nuclear beta-catenin stimulation in experiment [1] (at 10 µM) is -0.8% (inactive); in experiment [1] (stimulation, at 2 µM) it was 0.3%. Moreover, in experiment [2], the insulin secretion stimulation is 0.4% (inactive). The viability decrease in experiment [3] was 9.7% (inactive). The tube area decrease in experiment [4] was -6.3% (inactive). For the same compound, the GLP1 secretion stimulation in experiment [5] is 4.2% (inactive). In addition, the inhibition of viability in experiment [6] was 13.3% (inactive). In addition, the viability decrease (inhibition) in experiment [7] is 33.8% (inactive); in experiment [8] it was 21.2% (inactive).
As to `CNC(C)Cc1ccccc1OC` (stereo unspecified), the nuclear beta-catenin stimulation in experiment [1] (at 10 µM) is -0.4% (inactive); in experiment [1] (stimulation, at 2 µM) it was 1.2%. Also, in experiment [2], the insulin secretion stimulation was 7.2% (inactive). In addition, in experiment [3], the viability decrease is -1.3% (inactive). In addition, the tube area decrease in experiment [4] was -13.1% (inactive). Also, in experiment [5], the GLP1 secretion stimulation was 0.2% (inactive). For the same compound, in experiment [6], the inhibition of viability was 9.4% (inactive). The viability decrease (inhibition) in experiment [7] was 41.8% (inactive); in experiment [8] it was 43.1% (inactive).
With `CN1CCC(O)(c2ccc(F)cc2)C(C(=O)c2ccc(F)cc2)C1` (stereo unspecified), the nuclear beta-catenin stimulation is 20.8% (inactive) in experiment [1] (at 10 µM) and 1.6% in experiment [1] (stimulation, at 2 µM). In experiment [2], the insulin secretion stimulation was 5% (inactive). In addition, the viability decrease in experiment [3] was -1.23% (inactive). Besides, the tube area decrease in experiment [4] was 18% (inactive). Further, in experiment [5], the GLP1 secretion stimulation was 4.8% (inactive). The inhibition of viability in experiment [6] is 4.35% (inactive). For the same compound, the viability decrease (inhibition) in experiment [7] is 87% (active); in experiment [8], 72.8% (active).
Turning to `CNC(=O)Oc1cccc2ccccc12`, the nuclear beta-catenin stimulation is 7.6% (inactive) in experiment [1] (at 10 µM) and 0.4% in experiment [1] (stimulation, at 2 µM). Besides, in experiment [2], the insulin secretion stimulation is 1.3% (inactive). Also, the viability decrease in experiment [3] is 0.5% (inactive). Moreover, the tube area decrease in experiment [4] was 41.9% (active). Besides, in experiment [5], the GLP1 secretion stimulation is -5.4% (inactive). Also, the inhibition of viability in experiment [6] is 5% (inactive). Moreover, the viability decrease (inhibition) was 114% (active) in experiment [7] and 16.3% (inactive) in experiment [8].
As for `Clc1ccccc1N1CCNCC1`, the nuclear beta-catenin stimulation in experiment [1] (at 10 µM) is 0.1% (inactive); in experiment [1] (stimulation, at 2 µM), -2.2%. The insulin secretion stimulation in experiment [2] is 5.2% (inactive). Moreover, in experiment [3], the viability decrease was 4.1% (inactive). In addition, the tube area decrease in experiment [4] was -12% (active). Further, the GLP1 secretion stimulation in experiment [5] is 3.6% (inactive). Besides, the inhibition of viability in experiment [6] is 48.4% (inactive). Besides, the figures for the viability decrease (inhibition) in experiment [7] and in experiment [8] were 19% (inactive) and 2% (inactive), respectively.
Consider `CC(C)NC(C)C`, for which the nuclear beta-catenin stimulation is 14.9% (inactive) in experiment [1] (at 10 µM) and 5.2% in experiment [1] (stimulation, at 2 µM). Besides, the insulin secretion stimulation in experiment [2] was 4.3% (inactive). Besides, the viability decrease in experiment [3] was -0.3% (inactive). Besides, the tube area decrease in experiment [4] was -6.3% (inactive). Besides, in experiment [5], the GLP1 secretion stimulation was -0.1% (inactive). Further, the inhibition of viability in experiment [6] is 1.1% (inactive). Also, the viability decrease (inhibition) in experiment [7] is 2.1% (inactive); in experiment [8] it was 0.4% (inactive).
In the case of `CN1C(=O)NC(=O)C(C)(C2=CCCCC2)C1=O` (stereo unspecified), the nuclear beta-catenin stimulation in experiment [1] (at 10 µM) is 1.5% (inactive); in experiment [1] (stimulation, at 2 µM), 0.7%. Moreover, the insulin secretion stimulation in experiment [2] is -0.5% (inactive). The viability decrease in experiment [3] was -11.4% (inactive). Further, in experiment [4], the tube area decrease is 0.1% (inactive). Further, the GLP1 secretion stimulation in experiment [5] is 0.1% (inactive). Also, the inhibition of viability in experiment [6] is -2.4% (inactive). The viability decrease (inhibition) is 18.4% (inactive) in experiment [7] and -1.75% (inactive) in experiment [8].
Take `O=c1[nH]c2ccccc2n1C1CCNCC1`: the nuclear beta-catenin stimulation in experiment [1] (at 10 µM) was 0.8% (inactive); in experiment [1] (stimulation, at 2 µM) it was -0.9%. For the same compound, the insulin secretion stimulation in experiment [2] was -0.9% (inactive). The viability decrease in experiment [3] was -5% (inactive). In addition, the tube area decrease in experiment [4] is -5.4% (inactive). In addition, the GLP1 secretion stimulation in experiment [5] was 1.9% (inactive). Further, the inhibition of viability in experiment [6] is -8.2% (inactive). In addition, the viability decrease (inhibition) in experiment [7] was -13.1% (inactive); in experiment [8], 7.3% (inactive).
On to `CN1C(=S)CN=C(c2ccccc2)c2cc(Cl)ccc21`, for which the nuclear beta-catenin stimulation in experiment [1] (at 10 µM) was -0.4% (inactive); in experiment [1] (stimulation, at 2 µM), 3.4%. Also, the insulin secretion stimulation in experiment [2] is 1.75% (inactive). Besides, the viability decrease in experiment [3] was 65.8% (active). For the same compound, in experiment [4], the tube area decrease is 6.8% (inactive). Further, the GLP1 secretion stimulation in experiment [5] is 1.6% (inactive). For the same compound, the inhibition of viability in experiment [6] was 50.3% (active). Further, the viability decrease (inhibition) in experiment [7] was 77.5% (active); in experiment [8], 32.7% (inactive).
For the compound `O=C(O)COc1ccccc1`, the nuclear beta-catenin stimulation is 1.6% (inactive) in experiment [1] (at 10 µM) and 0.3% in experiment [1] (stimulation, at 2 µM). The insulin secretion stimulation in experiment [2] was -2.7% (inactive). The viability decrease in experiment [3] is -4.9% (inactive). Besides, the tube area decrease in experiment [4] was -5.1% (inactive). Further, the GLP1 secretion stimulation in experiment [5] was 0.4% (inactive). The inhibition of viability in experiment [6] was -0.7% (inactive). The figures for the viability decrease (inhibition) in experiment [7] and in experiment [8] were -15.1% (inactive) and -15.4% (inactive), respectively.
With `C[C@]12C[C@@H]3S[C@H]3C[C@@H]1CC[C@H]1[C@H]3CC[C@@H](O)[C@@]3(C)CC[C@@H]12`, the nuclear beta-catenin stimulation in experiment [1] (at 10 µM) was -1% (inactive); in experiment [1] (stimulation, at 2 µM), -0.5%. Also, the insulin secretion stimulation in experiment [2] is 2.4% (inactive). Besides, the viability decrease in experiment [3] was -16.6% (inactive). Further, the tube area decrease in experiment [4] was 10.4% (inactive). The GLP1 secretion stimulation in experiment [5] is -4.2% (inactive). In experiment [6], the inhibition of viability was 18.8% (inactive). The viability decrease (inhibition) in experiment [7] is 17.2% (inactive); in experiment [8], -13.3% (inactive).

For the origin of these results see PubChem BioAssay.
